According to PubChem BioAssay (NCATS):
Inconclusive results are not listed. A call without a number means that no potency is given here. Active and inactive are the calls of the source. Unless noted, calls follow the shape of the dose curve; as a rule, active = well fitted curve in the direction sought with a large enough effect; inconclusive = small, poorly fitted or top-dose-only effect, or another doubt; inactive = no such curve, though single readings can be large; an effect the other way counts as inactive or inconclusive.

Legend:
[1] = molecular target: Glutathione peroxidase 1 (Homo sapiens) (UniProt P07203); assay: Primary qHTS Assay for Inhibitors of Recombinant Selenoprotein Glutathione Peroxidase 1 (GPX1) (AID 1845191); also: nearly all actives have a fitted effect of over 65% in size; also: potency is read from the fitted curve at half-maximal effect
How it was run: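 GR-coupled assay: compounds preincubated 30 min at room temperature with GPX1, then reaction started with CHP; final 10 nM GPX1, 1 mM GSH, 0.5 mM CHP, 0.5 mM NADPH, 100 nM GR, 0.01% BSA, pH 7.5 Tris buffer. NADPH fluorescence (340/450 nm) read at 0 and 15 min.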

[2] = molecular target: Phospholipid hydroperoxide glutathione peroxidase GPX4 (Homo sapiens) (UniProt P36969); assay: Primary qHTS Assay for Inhibitors of Recombinant Selenoprotein Glutathione Peroxidase 4 (GPX4) (AID 1845192); also: nearly all actives have a fitted effect of over 65% in size; also: potency is read from the fitted curve at half-maximal effect
How it was run: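 GR-coupled assay: recombinant GPX4 preincubated 30 min with compound at room temperature; final 200 nM GPX4, 1 mM GSH, 0.5 mM cumene hydroperoxide, 0.5 mM NADPH, 100 nM GR, 0.01% BSA, pH 7.5 Tris. NADPH fluorescence (340/450 nm) read at 0 and 15 min.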

[3] = molecular target: Luciferin 4-monooxygenase (Photinus pyralis) (UniProt P08659); assay: Primary firefly luciferase (FLuc) qHTS assay for identification of artifact compounds. (AID 1845220); details: outcome: dose series up to 54.1 µM; also: series mostly up to about 54 µM; nearly all actives have a fitted effect of over 60% in size
How it was run: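 Titrated compounds were incubated 15 min at RT, protected from light, with luciferin and ATP at 10 uM; reaction started with 10 nM FLuc, luminescence imaged at 5 min, and concentration-response fitted by Hill equation.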

[4] = Primary redox qHTS assay for identification of artifact compounds. (AID 1845223)
How it was run: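 Amplex Red (25 uM) and HRP (250 mU/mL) in HBSS, with compounds for 15 min, then 250 uM DTT for 30 min, room temperature, dark. Fluorescence 525/598 nm read; normalized to DMSO and 10 uM DA3003; Hill fit.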

[5] = qHTS drug screen for cell cycle checkpoint inhibitors in PARPi-resistant BRCA-mutant ovarian cancer cell lines. (AID 1963452; calls by dose curve); details: PEO1/OlaR viability, CellTiter-Glo luminescence, 96 h, stronger effect = lower value
How it was run: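 PEO1, PEO4 and PEO1/OlaR ovarian cancer cells, 600 per well, exposed 96 h at 37C to a dilution series. Viability read by CellTiter-Glo luminescence, normalized to DMSO and empty wells; activity summarized as Z-AUC.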

[6] = measured here: PEO1 parental Z-AUC

Chain of Phospholipid hydroperoxide glutathione peroxidase GPX4 (Homo sapiens) (P36969 whole entry, looked up): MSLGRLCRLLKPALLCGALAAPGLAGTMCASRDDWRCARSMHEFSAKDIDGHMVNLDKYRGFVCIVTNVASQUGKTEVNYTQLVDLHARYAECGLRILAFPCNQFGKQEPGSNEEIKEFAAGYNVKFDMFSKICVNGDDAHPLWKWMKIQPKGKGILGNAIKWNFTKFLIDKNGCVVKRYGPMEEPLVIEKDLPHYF
Chain of Glutathione peroxidase 1 (Homo sapiens) (P07203 whole entry, looked up): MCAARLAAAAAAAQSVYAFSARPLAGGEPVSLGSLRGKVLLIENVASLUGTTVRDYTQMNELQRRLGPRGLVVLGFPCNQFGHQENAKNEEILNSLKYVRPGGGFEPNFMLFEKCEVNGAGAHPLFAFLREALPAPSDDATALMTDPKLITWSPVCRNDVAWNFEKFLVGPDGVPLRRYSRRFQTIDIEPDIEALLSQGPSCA

## C[C@]12CC[C@@H]3c4ccc(OC(=O)c5ccccc5)cc4CC[C@H]3[C@@H]1CC[C@@H]2O
[1]
  Potency: inactive
[2]
  Potency: inactive
[3]
  outcome: inactive
[4]
  outcome: inactive

## CC1CCCCN1CCCOC(=O)c1ccccc1 (configuration not stated)
[1]
  Potency: inactive
[2]
  Potency: inactive

## CN(C)CCOc1ccc(/C(=C(/CCCl)c2ccccc2)c2ccccc2)cc1
[1]
  Potency: inactive
[2]
  Potency: inactive
[5]
  Z-AUC: 0.623 (inactive)
[5]; [6]
  Z-AUC: 0.97
[5]; measured here: PEO4 Z-AUC
  Z-AUC: 0.656

## COc1ccc([C@@H]2CC(=O)c3c(O)cc(O[C@@H]4O[C@H](CO[C@@H]5O[C@@H](C)[C@H](O)[C@@H](O)[C@H]5O)[C@@H](O)[C@H](O)[C@H]4O)cc3O2)cc1O
[1]
  Potency: inactive
[2]
  Potency: inactive
[5]
  Z-AUC: -0.188 (inactive)
[5]; [6]
  Z-AUC: 0.305
[5]; measured here: PEO4 Z-AUC
  Z-AUC: 0.67

## O=S(=O)(O)CC(S)CS (configuration not stated)
[1]
  Potency: 10.1 µM (active)
[2]
  Potency: 7.08 µM (active)

## CC(C)[C@H](N)C(=O)OCC(CO)OCn1cnc2c(=O)[nH]c(N)nc21 (some centres not stated)
[1]
  Potency: inactive
[2]
  Potency: inactive

## CC1(C)[C@@H]2CC[C@@]1(C)[C@H](OC(=O)CSC#N)C2
[1]
  Potency: inactive
[2]
  Potency: inactive

## NC(=O)[C@@H]1C[C@]2(NC(=O)NC2=O)c2cc(F)ccc2O1
[1]
  Potency: inactive
[2]
  Potency: inactive

## C[C@H](CCC(=O)O)[C@H]1CC[C@H]2[C@@H]3[C@H](O)C[C@@H]4C[C@H](O)CC[C@]4(C)[C@H]3C[C@H](O)[C@]12C
[1]
  Potency: inactive
[2]
  Potency: inactive

## O=P(O)(O)CP(=O)(O)O
[1]
  Potency: inactive
[2]
  Potency: inactive

## O=C(O[C@H]1CN2CCC1CC2)N1CCc2ccccc2[C@@H]1c1ccccc1
[1]
  Potency: inactive
[2]
  Potency: inactive

## CC(CCc1ccc(O)cc1)NCC(O)c1ccc(O)cc1 (configuration not stated)
[1]
  Potency: inactive
[2]
  Potency: inactive
